hcGAS inh: human cGAS inhibition. Q8N884. recombinant h-cGAS, ATP depletion, Kinase-Glo luminescence. hit rate 0.081% among 290,000. inhibition, % at 12.5 µM. AID 1259398;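 also: 0% = vehicle reaction and 100% = reaction without DNA for no activity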
mcGAS inh: inhibitors of mouse cGAS; inhibition, % at 12.5 µM; hit rate 0.15% among 160,000; AID 1259399; recombinant cGAS, Kinase-Glo ATP depletion luminescence;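 also: 0% = negative control wells and 100% = reference inhibitor with no enzyme activity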
Target sequence (Q8C6L5 whole entry, looked up): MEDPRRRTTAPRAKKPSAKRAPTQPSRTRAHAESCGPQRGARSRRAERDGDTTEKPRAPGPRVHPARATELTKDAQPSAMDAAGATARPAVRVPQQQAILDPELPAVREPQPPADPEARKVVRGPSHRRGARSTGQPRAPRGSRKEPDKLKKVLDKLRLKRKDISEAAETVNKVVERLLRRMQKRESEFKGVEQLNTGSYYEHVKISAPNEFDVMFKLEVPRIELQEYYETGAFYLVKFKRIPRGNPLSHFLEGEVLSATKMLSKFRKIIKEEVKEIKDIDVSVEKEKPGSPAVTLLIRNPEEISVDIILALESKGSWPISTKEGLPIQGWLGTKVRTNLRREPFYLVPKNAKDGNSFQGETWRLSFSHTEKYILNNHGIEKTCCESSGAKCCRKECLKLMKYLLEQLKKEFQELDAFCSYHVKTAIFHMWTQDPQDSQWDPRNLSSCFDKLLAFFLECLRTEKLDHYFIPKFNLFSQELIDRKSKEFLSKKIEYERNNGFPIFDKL
NPYLR7 agonist: mosquito NPYLR7 agonism. HEK293T NPYLR7/Galpha15, GCaMP6s calcium fluorescence. activation, % at 10 µM. hit rate 0.15% among 270,000; in the data active = activation above about 40%;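 also: 0% = vehicle and 100% = reference agonist at the receptor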
Numbers without * were called inactive; . = not tested or not shown; ! = repeats disagree. Shown are actives, neighbours in structure and some others; about 0.3% of the full set was active somewhere. Rule as the data show it, unless noted: active = inhibition above about 40%; inactive = the rest.

SMILES | hcGAS inh | mcGAS inh | NPYLR7 agonist
COc1cc(C(=O)C=Cc2ccc(OC(F)F)cc2)ccc1O | -1 | 35 | -6
COc1ccccc1C1CC(c2cccc(F)c2)=NN1C(=O)CN1CCC2(CC1)OCCO2 (configuration not stated) | -4 | -4 | 2
CCC(=O)Nc1sc2c(c1-c1nc3ccccc3s1)CCN(C(C)C)C2 | 80* | 97* | 36
C[N+]1=C(CC=Nc2ccccc2)SCC1 | -3 | . | -1
C=CCOc1ccc(C=C(C#N)C(=O)c2ccc(OC)cc2)cc1 | 2 | 58* | 2
Cc1ccc(CN(C(=O)c2cc3cc(Cl)ccc3[nH]2)C(C)C)o1 | -6 | . | 118*
CC(=O)c1c(C)[nH]c(C(=O)Cn2cc(C(F)(F)F)cc(Cl)c2=O)c1C | 74* | -2 | -2
Cc1c(C)n2c3c(=O)n(CC(=O)OCc4ccccc4)c(=O)n(C)c3nc2n1Cc1ccco1 | 0 | -5 | 4
CCOc1cc(Br)cc(/C=C2/NC(=S)NC2=O)c1O | 2 | 4 | -5
CN1CCC(Cc2noc(CN3CCCCCCC3)n2)CC1 | -7 | -18 | 23
COc1ccc(-c2ccc(N)nc2)c(C)c1 | -2 | . | 21
COc1ccc(/C=C2\Oc3c(ccc4c3CN(Cc3ccncc3)CO4)C2=O)cc1OC | -4 | -9 | 83*
CSc1nc2c(c(=O)[nH]1)C(c1ccc3c(c1)OCO3)C1C(=O)CCCC1=N2 (configuration not stated) | -7 | . | 0
Cn1cc(-c2ccc3c(c2)COCC(=O)N3CC2CCCCC2)cn1 | 4 | . | -3
CC(c1ccc(F)cc1)N(C)C(=O)c1ccc(S(=O)(=O)N2CCCCC2)cc1 (configuration not stated) | -8 | . | 2
COCc1[nH]n2c(=O)cc(Cc3ccccc3)nc2c1-c1ccccc1 | 56* | . | -4
O=C(NCC1COc2ccccc2C1)C1CC2CCC1C2 (configuration not stated) | -2 | . | -1
COc1ccc(-c2csc(-n3[nH]c(C)c(N=Nc4cccc(Cl)c4)c3=O)n2)cc1 | -7 | -6 | 12
COCc1ccccc1CNC(=O)/C=C/C(C)(C)C | -8 | . | -3
O=C(CN1CCc2ccccc2C1)N1N=C(c2ccccc2F)CC1c1ccc(Cl)cc1 (configuration not stated) | 60* | -3 | 15
CCC(=O)Cn1nnnc1CNC(=O)OC(C)(C)C | -1 | . | 2
CCc1cc(=O)[nH]c2n[nH]c(=S)n12 | 3 | . | -3
COc1ccc(CN2CCN(Cc3nccs3)CC2CCO)c(C)c1C (configuration not stated) | -7 | . | 1
NC(=S)N/N=c1\oc2ccccc2cc1-c1nc2ccccc2[nH]1 | -2 | . | -5
COc1cc2oc(=O)cc(C)c2c(OC)c1OC(C)=O | 2 | . | -1
SMILES | hcGAS inh | mcGAS inh | NPYLR7 agonist
COCCN1C(=O)c2ccccc2C(C(=O)NCC2CCCN3CCCCC23)C12CCCC2 (configuration not stated) | -6 | -6 | .
O=C(Nc1nnc(SCc2cc(F)cc(F)c2)s1)C1CC1 | 2 | 2 | -3
COCCN(CC(=O)N(CCc1c[nH]c2ccccc12)Cc1ccccc1OC)C(=O)C(C)C | -1 | -5 | 11
CCOC(=O)c1sc(NC(=O)CSc2nnc3ccccn23)c(C(=O)OCC)c1C | -6 | -3 | -2
O=C(Oc1ccc2ccccc2c1)C(Cc1ccccc1)N1C(=O)C2C3CCC(C3)C2C1=O (configuration not stated) | -1 | -7 | 6
OCCn1c(-c2cccc3c2CCNC3)nc2ccccc21 | -4 | -13 | 6
N#CC(C(=O)/C=C/c1nccs1)C(=O)Nc1cccc(Cl)c1Cl (configuration not stated) | 46* | . | -1
CCS(=O)(=O)Oc1ccccc1CN(Cc1ccc(F)cc1)C(=O)Nc1ccccc1OC | -7 | -10 | 22
COc1ccccc1CN(CCC(C)C)CC(O)COCc1ccco1 (configuration not stated) | -4 | -5 | 14
C=CCn1c(=O)c2c(OCC)c(CC)cnc2n(C)c1=O | 3 | . | -2
CCCc1[nH]n(-c2ccc(Cl)cc2)c(=O)c1/C=C1\NC(=O)N(Cc2cccc(C)c2)C1=O | -4 | -7 | 9
CCOC(=O)Cc1c(C)n2nc(C)cc2[nH]c1=O | 58* | . | -2
CC(=O)C1=C(O)C=C2Oc3c(C(C)=O)c(O)c(C)c(O)c3C2(C)C1=O (configuration not stated) | 78* | 86* | 1
CC(C)c1cc(C2CCN(Cc3ccnc(C(C)C)n3)CC2)[nH]n1 | -3 | -18 | 1
CN(Cc1ccc(N(C)C)cc1)Cn1[nH]c(C(C)(C)C)nc1=S | -2 | . | -1
O=C1NC(=S)SC1=Cc1c(F)cccc1Cl | 48* | . | -3
Cc1oc(-c2ccc(C(F)(F)F)cc2)nc1CN1CCCCC1CO (configuration not stated) | -4 | . | 5
COc1cc(C=C2Oc3cc(O)ccc3C2=O)cc(OC)c1OC | -8 | . | 83*
O=c1c(-c2cc(O)c(O)c(O)c2)coc2cc(O)c(O)c(O)c12 | 71* | 82* | .
COc1cccc2c1C(=O)c1ccccc1C2=O | 1 | -3 | -4
O=c1cc(-c2ccccc2)oc2c(O)c(O)ccc12 | 72* | . | -1
O=[Si]=O | -9 | 42* | -3
CC(=O)O[C@@H]1CC[C@@]2(C)C(CC[C@]3(C)C2CC=C2C4CC(C)(C)CC[C@]4(C(=O)O)CC[C@]23C)C1(C)C (some centres not stated) | -5 | -4 | .
CCCn1c(=O)n(C)c(=O)c2nc3c(cc21)c(=O)n(C)c(=O)n3CCC | -3 | . | 2
C=CCN(C(=O)C1CSC2(C)CCC(=O)N12)c1nc2c(s1)CCCC2 (configuration not stated) | -7 | . | 4
SMILES | hcGAS inh | mcGAS inh | NPYLR7 agonist
O[C@@H]1CN(Cc2ccncc2Cl)CC[C@H]1c1ccc2c(c1)OCO2 | -4 | . | 49*
C=CCN1C(=O)/C(=C\c2ccc(O)cc2)SC1=S | -7 | -6 | 55*
Cc1ccc(-n2nnc3c(=O)n(Cc4ccc(C(F)(F)F)cc4)cnc32)cc1C | -5 | -8 | -2
CC1(C)CC(c2[nH]cnc2-c2ccccc2)CCO1 (configuration not stated) | 2 | . | 58*
NC(=O)C1CCN(C(=O)c2csc(-c3ccc(F)cc3)n2)CC1 | -6 | . | 0
N=C1/C(=C\c2ccc(Br)o2)C(=O)N=C2SC(Cc3cccs3)=NN12 | 33 | . | -3
CS(=O)(=O)N1CCCC(C(=O)NCCc2nccn2Cc2ccccc2)C1 (configuration not stated) | -8 | . | 9
NCCc1ccc(O)c(O)c1 | -9 | -8 | 10
